Measured values: PubChem BioAssay (EPA / NIEHS)
More than one record can exist for a structure, and the calls need not agree. Activity calls are given as the source filed them. Rule for the calls: active = hit-call score of the fitted dose curve at least 0.9, where 1 is the maximum; inactive = score below 0.9.

How the values were obtained:
[1] = BSK_3C_TissueFactor: BioMAP Diversity Plus: 3C Assay for Tissue Factor Biomarker Activity (AID 2282997); conditions: BioMAP 3C HUVEC, tissue factor biomarker readout; actives raise or lower the signal
Summary of the method: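 Dosing of human umbilical vein endothelial cells preceded a 24 h incubation. Tissue Factor was then read by ELISA, with increases and decreases both scored relative to DMSO controls.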

[2] = BSK_3C_uPAR: BioMAP Diversity Plus: 3C Assay for Urokinase-type plasminogen activator receptor (uPAR) Biomarker Activity (AID 2282998); conditions: BioMAP 3C HUVEC, uPAR biomarker ELISA; actives raise or lower the signal
Summary of the method: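 Readout: ELISA for surface uPAR. System: human umbilical vein endothelial primary cells, 24 h after chemical exposure. Analysis: bidirectional fit, DMSO baseline.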

[3] = BSK_4H_Eotaxin3: BioMAP Diversity Plus: 4H Assay for Eotaxin 3 Biomarker Activity (AID 2283000); conditions: primary human endothelial cells (HUVEC); actives raise or lower the signal;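 for outcome: CCL26 protein level quantified by ELISA in parallel with SRB cytotoxicity check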
Summary of the method: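 Human umbilical vein endothelial cells (BSK_4H system) dosed with test chemical; Eotaxin-3 (CCL26) measured by ELISA 24 h after dosing. Bidirectional curve fitting relative to DMSO negative control as baseline.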

[4] = read-out: Intercellular Adhesion Molecule 1 (ICAM1), ICAM1 (gene 3383); experiment: BSK_3C_ICAM1: BioMAP Diversity Plus: 3C Assay for Intercellular Adhesion Molecule 1 (ICAM1) Biomarker Activity (AID 2283003); conditions: primary human endothelial cells (HUVEC); actives raise or lower the signal
Summary of the method: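 Human vascular endothelial primary cells, 3C conditions, 24 h treatment. ICAM-1 by ELISA.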

[5] = read-out: E-selectin (Homo sapiens) (UniProt P16581); experiment: BSK_3C_Eselectin: BioMAP Diversity Plus: 3C Assay for Eselectin Biomarker Activity (AID 2283015); conditions: primary human endothelial cells (HUVEC); actives raise or lower the signal
Summary of the method: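 E-selectin ELISA readout, fitted bidirectionally relative to DMSO, taken 24 h post-dosing in HUVEC cultures of the 3C system. Overt cytotoxicity tracked with sulforhodamine B staining of parallel wells.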

[6] = read-out: Monocyte Chemoattractant Protein-1 (MCP1), CCL2 (gene 6347); experiment: BSK_4H_MCP1: BioMAP Diversity Plus: 4H Assay for Monocyte Chemoattractant Protein-1 (MCP1) Biomarker Activity (AID 2283018); conditions: primary human endothelial cells (HUVEC); actives raise or lower the signal
Summary of the method: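 Readout: MCP-1 ELISA on compound-treated HUVEC, sampled 24 h post-dosing. Baseline and negative control DMSO; bidirectional fit. Overt toxicity checked alongside by sulforhodamine B protein staining at time of biomarker measurement.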

[7] = read-out: Human Leukocyte Antigen - DR isotype (HLADR), HLA-DRA (gene 3122); experiment: BSK_3C_HLADR: BioMAP Diversity Plus: 3C Assay for Human Leukocyte Antigen - DR isotype (HLADR) Biomarker Activity (AID 2283019); conditions: primary human endothelial cells (HUVEC); actives raise or lower the signal;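 for outcome: ELISA of cell-surface HLA-DR on HUVEC 24 h after dosing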
Summary of the method: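 Bidirectional fitting against DMSO was applied to the HLA-DR ELISA signal from human umbilical vein endothelial cells, 24 h post-dose. Cytotoxicity came from parallel SRB total-protein staining; 3C proliferation was counted by SRB at 48 h.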

[8] = read-out: Monokine induced gamma interferon (MIG), CXCL9 (gene 4283); experiment: BSK_3C_MIG: BioMAP Diversity Plus: 3C Assay for Monokine induced gamma interferon (MIG) Biomarker Activity (AID 2283021); conditions: primary human endothelial cells (HUVEC); actives raise or lower the signal;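 for AC50: MIG protein level measured by immunoassay in the treated endothelial cultures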
Summary of the method: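 After 24 h of treatment, human umbilical vein endothelial cultures (3C system) had their MIG biomarker level determined by ELISA, with DMSO serving as negative control.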

[9] = BSK_3C_SRB: Viability Assessment in the BioMAP Diversity Plus: 3C Assay (AID 2283023); conditions: primary human endothelial cells (HUVEC);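 note: fitted both ways against DMSO so a hit may be signal rise or drop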
Summary of the method: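 Cytotoxicity readout in parallel HUVEC 3C cultures: after 24 h compound exposure, cells fixed with 10% TCA, stained with 0.1% SRB and read at 560 nm. Gain or loss relative to DMSO fitted.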

[10] = read-out: Matrix Metallopeptidase 1 (MMP1), MMP1 (gene 4312); experiment: BSK_BE3C_MMP1: BioMAP Diversity Plus: BE3C Assay for Matrix Metallopeptidase 1 (MMP1) Biomarker Activity (AID 2283024); conditions: primary human bronchial epithelial cells; actives raise or lower the signal
Summary of the method: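 Dose cells, wait 24 h, run MMP1 ELISA; cells are human bronchial epithelial primaries. Both increases and decreases relative to DMSO counted.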

[11] = BSK_BE3C_SRB: Viability Assessment in the BioMAP Diversity Plus: BE3C Assay (AID 2283028); conditions: primary human bronchial epithelial cells;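 for AC50: fitted both ways so AC50 may mark signal gain or loss versus DMSO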
Summary of the method: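 Cytotoxicity read-out: SRB (0.1%) staining of TCA-fixed (10%) human lung bronchial epithelial cells, absorbance 560 nm, 24 h post-dosing. Curves fitted both directions relative to DMSO.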

[12] = read-out: Thrombomodulin, THBD (gene 7056); experiment: BSK_3C_Thrombomodulin: BioMAP Diversity Plus: 3C Assay for Thrombomodulin Biomarker Activity (AID 2283029); conditions: primary human endothelial cells (HUVEC); actives raise or lower the signal
Summary of the method: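 Thrombomodulin ELISA, human primary HUVEC, 24 h post-dose; data fitted in both directions relative to DMSO.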

[13] = read-out: Interferon-gamma inducible Protein 10 (IP10), CXCL10 (gene 3627); experiment: BSK_hDFCGF_IP10: BioMAP Diversity Plus: hDFCGF Assay for Interferon-gamma inducible Protein 10 (IP10) Biomarker Activity (AID 2283053); conditions: primary human foreskin fibroblasts; actives raise or lower the signal
Summary of the method: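 IP-10 levels, quantified by ELISA, are taken from human foreskin fibroblast cultures 24 h after chemical treatment, with DMSO serving as negative control and baseline for bidirectional analysis.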

[14] = read-out: Vascular cell adhesion molecule 1 (VCAM1), VCAM1 (gene 7412); experiment: BSK_CASM3C_VCAM1: BioMAP Diversity Plus: CASM3C Assay for Vascular cell adhesion molecule 1 (VCAM1) Biomarker Activity (AID 2283055); conditions: primary human coronary artery smooth muscle cells; actives raise or lower the signal;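 note: VCAM-1 protein level quantified by ELISA on the cells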
[15] = read-out: Macrophage colony-stimulating factor (MCSF), CSF1 (gene 1435); experiment: BSK_hDFCGF_MCSF: BioMAP Diversity Plus: hDFCGF Assay for Macrophage colony-stimulating factor (MCSF) Biomarker Activity (AID 2283060); conditions: AC50: primary human foreskin fibroblasts, actives raise or lower the signal unless noted; outcome: primary human foreskin fibroblasts, actives raise or lower the signal unless noted
Summary of the method: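 M-CSF levels read by ELISA at 24 h post-dosing in human skin fibroblasts. Parallel cultures stained with SRB assessed cytotoxicity at the same time point; response fitted in both directions against the DMSO baseline.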

[16] = read-out: Matrix Metallopeptidase 1 (MMP1), MMP1 (gene 4312); experiment: BSK_hDFCGF_MMP1: BioMAP Diversity Plus: hDFCGF Assay for Matrix Metallopeptidase 1 (MMP1) Biomarker Activity (AID 2283064); conditions: primary human foreskin fibroblasts; actives raise or lower the signal
Summary of the method: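 Primary human foreskin fibroblasts exposed to chemicals for 24 h; MMP1 measured by ELISA. Cytotoxicity tracked by SRB staining in parallel cultures; bidirectional fit relative to DMSO.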

[17] = read-out: Interleukin-8 (IL8), CXCL8 (gene 3576); experiment: BSK_LPS_IL8: BioMAP Diversity Plus: LPS Assay for Interleukin-8 (IL8) Biomarker Activity (AID 2283078); conditions: primary human HUVEC with PBMC; actives raise or lower the signal
Summary of the method: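 ELISA read-out of IL-8 after 24 h chemical treatment of LPS-activated endothelial/PBMC human primary co-cultures. Changes either up or down relative to DMSO; overt cytotoxicity checked by sulforhodamine B staining in parallel wells.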

[18] = read-out: E-selectin (Homo sapiens) (UniProt P16581); experiment: BSK_SAg_Eselectin: BioMAP Diversity Plus: SAg Assay for Eselectin Biomarker Activity (AID 2283091); conditions: primary human HUVEC with PBMC; actives raise or lower the signal
Summary of the method: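 Cell-surface E-selectin is read by ELISA at 24 h in the SAg co-culture of HUVEC and PBMC. Curves are fitted in both directions relative to DMSO. Parallel SRB total-protein staining tracks overt toxicity.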

[19] = BSK_SAg_PBMCCytotoxicity: PBMC Cytotoxicity Assessment in the BioMAP Diversity Plus: SAg Assay (AID 2283093); conditions: primary human HUVEC with PBMC;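 note: PBMC viability measured as Alamar Blue reduction fluorescence at 546/580 nm; fitted both ways against DMSO so a hit may be loss or gain of signal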;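 for AC50: PBMC superantigen activated with SEB plus TSST-1 one hour after compound addition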
Summary of the method: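 HUVEC/PBMC co-culture; PBMC exposed to chemical 1 h before SEB and TSST-1 activation (20 ng/mL each), incubated 90 h, then Alamar Blue 6 h, fluorescence 546/580 nm. Bidirectional fit versus DMSO baseline.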

[20] = read-out: Interleukin-8 (IL8), CXCL8 (gene 3576); experiment: BSK_SAg_IL8: BioMAP Diversity Plus: SAg Assay for Interleukin-8 (IL8) Biomarker Activity (AID 2283094); conditions: primary human HUVEC with PBMC; actives raise or lower the signal
Summary of the method: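 In this co-culture of human umbilical vein endothelium with peripheral blood mononuclear cells, IL-8 is assayed by ELISA at 24 h. DMSO serves as baseline for bidirectional curve fitting.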

Measured: AC50

Chain of E-selectin (Homo sapiens) (P16581 whole entry, looked up): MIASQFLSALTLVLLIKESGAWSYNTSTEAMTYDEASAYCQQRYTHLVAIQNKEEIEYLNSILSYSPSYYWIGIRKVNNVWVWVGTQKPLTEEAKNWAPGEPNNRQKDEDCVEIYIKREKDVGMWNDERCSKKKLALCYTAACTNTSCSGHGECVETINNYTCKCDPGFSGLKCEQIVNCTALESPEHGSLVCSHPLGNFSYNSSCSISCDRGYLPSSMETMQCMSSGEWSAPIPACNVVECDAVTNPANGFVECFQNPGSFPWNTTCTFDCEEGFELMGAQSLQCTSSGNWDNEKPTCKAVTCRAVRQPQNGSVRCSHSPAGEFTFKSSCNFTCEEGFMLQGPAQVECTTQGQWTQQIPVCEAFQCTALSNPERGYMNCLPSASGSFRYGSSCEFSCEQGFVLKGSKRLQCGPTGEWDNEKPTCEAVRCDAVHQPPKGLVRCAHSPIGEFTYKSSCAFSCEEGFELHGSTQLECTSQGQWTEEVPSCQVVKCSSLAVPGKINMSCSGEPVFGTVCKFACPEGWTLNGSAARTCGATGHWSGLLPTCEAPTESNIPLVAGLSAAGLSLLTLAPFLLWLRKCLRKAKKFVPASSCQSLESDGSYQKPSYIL

CCCCCCCCCCCCCCCCCC[N+](C)(C)C
active: [1] 5 µM | [2] 1.27 µM | [3] 1.89 µM | [4] 3.46 µM | [5] 5 µM | [6] 0.664 µM | [7] 1.27 µM | [8] 7.62 µM | [9] 1.31 µM | [10] 6.82 µM | [11] 3.49 µM | [12] 2.9 µM | [13] 2.67 µM | [14] 3.73 µM | [15] 3.11 µM | [16] 7.66 µM | [17] 7.3 µM | [18] 9.19 µM | [19] 3.16 µM | [20] 8.34 µM

Cc1cc(-n2nc3ccc(Cl)cc3n2)c(O)c(C(C)(C)C)c1
active: [9] 0.342 µM
inactive: all other assays above

CN(C)Cc1cc(C(C)(C)C)c(O)c(C(C)(C)C)c1
active: [13] 12.8 µM | [14] 0.15 µM | [15] 18.3 µM [setting not given] | [16] 20 µM | [18] 20 µM | [19] 28.7 µM | [20] 20 µM
inactive: [1] | [2] | [3] | [4] | [5] | [6] | [7] | [8] | [9] | [10] | [11] | [12] | [13] | [14] | [15] inactive [setting not given] | [16] | [17] | [18] | [19] | [20]

Sc1nc2ccccc2s1
active: [1] 1.09 µM | [3] 3.97 µM | [14] 0.016 µM
inactive: all other assays above

CCCCCCC(O)CCCCCCCCCCC(=O)OC (configuration not stated)
active: [6] 8.39 µM | [10] 3.22 µM
inactive: all other assays above

CN(C)c1ccc(C(c2ccccc2)c2ccc(N(C)C)cc2)cc1
active: [1] 2 µM | [3] 8.42 µM | [5] 3.29 µM | [6] 4.5 µM | [7] 9.37 µM | [9] 9.62 µM | [10] 5.54 µM | [17] 15.2 µM | [18] 11.3 µM | [20] 8.09 µM
inactive: all other assays above

O=C(C(=O)c1ccccc1)c1ccccc1
active: [9] 0.194 µM | [10] 0.048 µM | [17] 0.0917 µM
inactive: all other assays above

Oc1cccc2ccccc12
active: [1] 12.1 µM | [3] 13.7 µM | [7] 10.5 µM | [9] 8.23 µM
inactive: all other assays above
